Test [1] deals with Bile acid receptor (Homo sapiens) (UniProt Q96RI1). Nature of the test: OT_FXR_FXRSRC1_0480: Odyssey Thera (OT) 8-hour HEK293T Protein-Complementation Assay for Farnesoid X receptor/SRC-1 Co-activator (AID 2283383). The essentials: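 Readings were taken 8 h after dosing HEK293T cells in a split-reporter complementation format pairing FXR with SRC-1. Increased fluorescence relative to DMSO-treated wells defined activity.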

For test [2] the target is unchanged. Briefly: OT_FXR_FXRSRC1_1440: Odyssey Thera (OT) 24-hour HEK293T Protein-Complementation Assay for Farnesoid X receptor/SRC-1 Co-activator (AID 2283384). The essentials: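 Single endpoint, analysed for increased fluorescence against DMSO controls. HEK293T cells carrying FXR and SRC-1 linked to complementary reporter halves were exposed to chemicals for 24 h before reading.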

Test [3] deals with Retinoic acid receptor RXR-alpha (Homo sapiens) (UniProt P19793). Nature of the test: OT_NURR1_NURR1RXRa_0480: Odyssey Thera (OT) 8-hour HEK293T Protein Complementation Assay for Nurr1/retinoid X receptor (RXR) (AID 2283385). In a few lines: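 Gain in fluorescent complementation signal over DMSO, measured 8 hours after chemical dosing of human kidney HEK293T cells, indicated enhanced Nurr1–RXRα association.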
Retinoic acid receptor RXR-alpha (Homo sapiens), sequence (P19793 whole entry, looked up): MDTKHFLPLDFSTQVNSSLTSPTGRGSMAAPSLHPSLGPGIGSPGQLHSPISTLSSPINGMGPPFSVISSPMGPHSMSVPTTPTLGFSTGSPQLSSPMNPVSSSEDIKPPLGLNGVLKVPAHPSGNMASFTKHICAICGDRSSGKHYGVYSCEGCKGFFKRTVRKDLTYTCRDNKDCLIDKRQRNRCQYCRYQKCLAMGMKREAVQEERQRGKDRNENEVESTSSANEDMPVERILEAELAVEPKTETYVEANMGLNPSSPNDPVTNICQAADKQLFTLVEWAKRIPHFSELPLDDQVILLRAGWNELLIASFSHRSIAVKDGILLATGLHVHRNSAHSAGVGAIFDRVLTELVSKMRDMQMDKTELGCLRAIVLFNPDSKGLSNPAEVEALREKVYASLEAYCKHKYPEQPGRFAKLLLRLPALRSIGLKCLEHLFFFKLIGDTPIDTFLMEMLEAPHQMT

For test [4] the target is unchanged. Briefly: OT_NURR1_NURR1RXRa_1440: Odyssey Thera (OT) 24-hour HEK293T Protein Complementation Assay for Nurr1/retinoid X receptor (RXR) (AID 2283386). The essentials: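 Cell-based binding reporter: HEK293T cells, 24 h exposure, fluorescence-detected fragment complementation, DMSO as baseline.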
Read-out in test [5]: Tumor necrosis factor receptor superfamily member 6 (Homo sapiens) (UniProt P25445)
Briefly: LTEA_HepaRG_FAS: Life Technologies and Expression Analysis (LTEA) Assay for Fas cell surface death receptor (FAS) using HepaRG (AID 2283447; active = hit-call score of the fitted dose curve at least 0.9, where 1 is the maximum; inactive = score below 0.9). Particulars: mRNA level, 48 h; actives raise or lower the signal. The essentials:
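FAS transcript level was measured by TaqMan qRT-PCR against three housekeeping genes after 48 h chemical exposure. Cells were HepaRG, 0.5% DMSO vehicle, with a top concentration of 100 uM and half-log dilutions over eight points, in duplicate.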

Read-out in test [6]: Fatty acid synthase (Homo sapiens) (UniProt P49327)
Nature of the test: LTEA_HepaRG_FASN: Life Technologies and Expression Analysis (LTEA) Assay for Fatty Acid Synthase (FASN) using HepaRG (AID 2283448; active = hit-call score of the fitted dose curve at least 0.9, where 1 is the maximum; inactive = score below 0.9;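 for AC50: differentiated human HepaRG liver cells in serum-free induction medium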). To be noted: mRNA level, 48 h; actives raise or lower the signal. In a few lines: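 In human HepaRG cultures, 48 h chemical exposure (up to 100 uM, 0.5% DMSO) preceded TaqMan qRT-PCR of FASN.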

Read-out in test [7]: Cyclin D2 (CCND2), CCND2 (gene 894)
Nature of the test: LTEA_HepaRG_CCND2: Life Technologies and Expression Analysis (LTEA) Assay for Cyclin D2 (CCND2) using HepaRG (AID 2283449; active = hit-call score of the fitted dose curve at least 0.9, where 1 is the maximum; inactive = score below 0.9). To be noted: mRNA level, 48 h; actives raise or lower the signal. In a few lines:
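CCND2 transcript levels, quantified by qRT-PCR and normalised to three housekeeping genes, were fitted bidirectionally against 0.5% DMSO. HepaRG cultures were dosed 48 h in duplicate with an 8-point half-log series up to 100 uM.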

The target in test [8] is Peroxisome proliferator-activated receptor gamma (Homo sapiens) (UniProt P37231). Briefly: OT_PPARg_PPARgSRC1_0480: Odyssey Thera (OT) 8-hour Protein-Complementation Assay for Peroxisome Proliferator-activated Receptor Gamma / SRC-1 Co-activator (AID 2283387). The essentials: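 Read-out: 488 nm N/C fluorescence ratio from complemented Venus YFP fragments, ≥350 cells per image, gain-of-signal fitted against DMSO baseline. Fusions of PPARg/SRC-1 with IFP1/IFP2 expressed transiently in HEK293T; compounds applied 8 h.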
Peroxisome proliferator-activated receptor gamma (Homo sapiens), sequence (P37231 whole entry, looked up, the tested form may be a part): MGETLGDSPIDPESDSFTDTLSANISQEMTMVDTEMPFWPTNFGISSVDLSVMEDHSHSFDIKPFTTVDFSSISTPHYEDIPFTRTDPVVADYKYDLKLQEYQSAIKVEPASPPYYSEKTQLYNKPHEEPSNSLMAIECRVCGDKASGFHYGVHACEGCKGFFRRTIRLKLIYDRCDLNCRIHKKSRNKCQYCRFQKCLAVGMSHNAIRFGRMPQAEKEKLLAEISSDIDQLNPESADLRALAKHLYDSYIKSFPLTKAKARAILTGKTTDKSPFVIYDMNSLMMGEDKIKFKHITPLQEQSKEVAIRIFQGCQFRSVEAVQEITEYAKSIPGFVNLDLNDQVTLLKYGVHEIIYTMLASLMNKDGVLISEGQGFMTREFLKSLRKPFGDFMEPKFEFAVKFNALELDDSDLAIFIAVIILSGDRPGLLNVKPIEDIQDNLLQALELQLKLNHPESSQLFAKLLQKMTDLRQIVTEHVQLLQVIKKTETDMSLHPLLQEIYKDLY

Test [9] shares this target. Nature of the test: OT_PPARg_PPARgSRC1_1440: Odyssey Thera (OT) 24-hour Protein-Complementation Assay for Peroxisome Proliferator-activated Receptor Gamma/ SRC-1 Co-activator (AID 2283388). In a few lines:
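HEK293T transiently transfected with PPARg/SRC-1 split-Venus YFP fusions 48 h before dosing, then treated 24 h at 37C. Fixed cells imaged; nuclear/cytoplasmic 488 nm fluorescence ratio, gain of signal versus DMSO.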

Test [10] deals with Estrogen receptor (Homo sapiens) (UniProt P03372). Nature of the test: OT_ERa_GFPERaERE_0480: Odyssey Thera (OT) 8-hour HeLa Transcription Induction Assay for Estrogen Receptor (AID 2283381; active = hit-call score of the fitted dose curve at least 0.9, where 1 is the maximum; inactive = score below 0.9). In a few lines: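 An 8 h HeLa transcription-induction format with a GFP reporter under ERE control, read by fluorescence microscopy; single endpoint fitted positively with DMSO as baseline.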
Estrogen receptor (Homo sapiens), sequence (P03372 whole entry, looked up): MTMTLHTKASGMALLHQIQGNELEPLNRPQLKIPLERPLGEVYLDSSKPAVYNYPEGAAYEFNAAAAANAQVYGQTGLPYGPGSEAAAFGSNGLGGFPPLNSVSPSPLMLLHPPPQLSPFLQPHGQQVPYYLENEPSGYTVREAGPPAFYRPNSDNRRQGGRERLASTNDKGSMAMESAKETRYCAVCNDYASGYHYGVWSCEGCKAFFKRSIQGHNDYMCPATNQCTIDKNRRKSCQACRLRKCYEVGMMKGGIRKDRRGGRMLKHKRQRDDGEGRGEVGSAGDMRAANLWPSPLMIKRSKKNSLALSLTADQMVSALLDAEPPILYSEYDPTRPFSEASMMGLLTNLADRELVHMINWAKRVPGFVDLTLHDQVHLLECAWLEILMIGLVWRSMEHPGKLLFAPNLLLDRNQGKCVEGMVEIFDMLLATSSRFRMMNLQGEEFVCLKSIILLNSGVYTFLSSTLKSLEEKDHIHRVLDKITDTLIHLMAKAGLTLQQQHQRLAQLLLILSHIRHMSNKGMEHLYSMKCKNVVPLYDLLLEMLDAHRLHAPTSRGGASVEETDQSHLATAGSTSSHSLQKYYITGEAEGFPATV

Test [11] shares this target. Briefly: OT_ERa_GFPERaERE_0120: Odyssey Thera (OT) 2-hour HeLa Transcription Induction Assay for Estrogen Receptor (AID 2283382). In a few lines:
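Two-hour compound treatment of HeLa cells preceded microscopy imaging of an inducible fluorescent reporter. Image-based quantification gave one endpoint, analysed for signal increase relative to DMSO controls.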

Test [12] is described as follows: CEETOX_H295R_11DCORT: CeeTox H295R High-throughput Steroidogenesis Assay for 11-Deoxycortisol (11DCORT) (AID 2283432; active = hit-call score of the fitted dose curve at least 0.9, where 1 is the maximum; inactive = score below 0.9;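 for AC50: 11-deoxycortisol secreted into the medium measured by LC-MS/MS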). Particulars: actives raise or lower the signal. In a few lines:
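H295R cells; 10 uM forskolin prestim 48 h; compound in 0.1% DMSO 48 h; media extracted with MTBE; 11-deoxycortisol by LC-MS/MS, 7-point standard curve; gain/loss vs DMSO baseline; viability by MTT in same wells.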

Test [13] is described as follows: CEETOX_H295R_OHPREG: CeeTox H295R High-throughput Steroidogenesis Assay for OH-Pregnenolone (OHPREG) (AID 2283434; active = hit-call score of the fitted dose curve at least 0.9, where 1 is the maximum; inactive = score below 0.9). Particulars: actives raise or lower the signal. The essentials: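 Secreted 17alpha-hydroxypregnenolone measured by HPLC-MS/MS after liquid-liquid extraction. Human adrenal H295R cells received 48 h forskolin (10 uM) stimulation before 48 h chemical exposure at 0.1% final DMSO; MTT viability in same wells; bidirectional fit against DMSO.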

The nature of test [14]: CEETOX_H295R_OHPROG: CeeTox H295R High-throughput Steroidogenesis Assay for OH-Progesterone (OHPROG) (AID 2283435; active = hit-call score of the fitted dose curve at least 0.9, where 1 is the maximum; inactive = score below 0.9;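 note: 17alpha-hydroxyprogesterone secreted into medium measured by HPLC-MS/MS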). To be noted: actives raise or lower the signal. The essentials:
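Human adrenocortical H295R cells, passage 10 or lower, were treated with chemical for 48 h after forskolin priming, and hormone output in the medium was quantified by LC-MS/MS.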

Test [15] in a line: CEETOX_H295R_CORTISOL: CeeTox H295R High-throughput Steroidogenesis Assay for Cortisol (AID 2283438; active = hit-call score of the fitted dose curve at least 0.9, where 1 is the maximum; inactive = score below 0.9;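 note: cortisol secreted into medium quantified by LC-MS/MS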). To be noted: actives raise or lower the signal. In a few lines:
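Steroidogenesis in H295R, per modified OECD 456: 48 h forskolin (10 uM), then 48 h exposure, 0.1% DMSO. Cortisol by extraction and tandem MS; viability by MTT (570/650 nm); cytotoxic chemicals diluted and re-tested.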

Test [16] can be described thus: CEETOX_H295R_DOC: CeeTox H295R High-throughput Steroidogenesis Assay for DOC (AID 2283439; active = hit-call score of the fitted dose curve at least 0.9, where 1 is the maximum; inactive = score below 0.9). To be noted: actives raise or lower the signal. In a few lines:
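H295R, fsk 10 uM ×48 h pre, cmpd ×48 h (0.1% DMSO). Media → MTBE extr. → LC-MS/MS, DOC. Bidirectional fit vs DMSO; MTT viability same wells, re-test diluted if <70%.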

Test [17] in a line: CEETOX_H295R_PROG: CeeTox H295R High-throughput Steroidogenesis Assay for Progesterone (PROG) (AID 2283442; active = hit-call score of the fitted dose curve at least 0.9, where 1 is the maximum; inactive = score below 0.9;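 for AC50: human H295R adrenal cells primed with 10 µM forskolin before dosing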). Particulars: actives raise or lower the signal. In a few lines: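 H295R adrenal cells prestimulated 48 h with 10 uM forskolin, then exposed 48 h to test chemical in 0.1% DMSO. Progesterone in medium quantified by HPLC-MS/MS after MTBE extraction; viability checked by MTT in same wells.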

Results filed as inconclusive are left out. The source made the active and inactive calls. Rule for the calls, unless noted: active = hit-call score of the fitted dose curve at least 0.9, where 1 is the maximum; inconclusive = response in the unintended direction; inactive = score below 0.9.

As a reminder, the AC50 is the concentration at which the activity in the assay is half-maximal.

Fatty acid synthase (Homo sapiens), sequence (P49327 whole entry, looked up): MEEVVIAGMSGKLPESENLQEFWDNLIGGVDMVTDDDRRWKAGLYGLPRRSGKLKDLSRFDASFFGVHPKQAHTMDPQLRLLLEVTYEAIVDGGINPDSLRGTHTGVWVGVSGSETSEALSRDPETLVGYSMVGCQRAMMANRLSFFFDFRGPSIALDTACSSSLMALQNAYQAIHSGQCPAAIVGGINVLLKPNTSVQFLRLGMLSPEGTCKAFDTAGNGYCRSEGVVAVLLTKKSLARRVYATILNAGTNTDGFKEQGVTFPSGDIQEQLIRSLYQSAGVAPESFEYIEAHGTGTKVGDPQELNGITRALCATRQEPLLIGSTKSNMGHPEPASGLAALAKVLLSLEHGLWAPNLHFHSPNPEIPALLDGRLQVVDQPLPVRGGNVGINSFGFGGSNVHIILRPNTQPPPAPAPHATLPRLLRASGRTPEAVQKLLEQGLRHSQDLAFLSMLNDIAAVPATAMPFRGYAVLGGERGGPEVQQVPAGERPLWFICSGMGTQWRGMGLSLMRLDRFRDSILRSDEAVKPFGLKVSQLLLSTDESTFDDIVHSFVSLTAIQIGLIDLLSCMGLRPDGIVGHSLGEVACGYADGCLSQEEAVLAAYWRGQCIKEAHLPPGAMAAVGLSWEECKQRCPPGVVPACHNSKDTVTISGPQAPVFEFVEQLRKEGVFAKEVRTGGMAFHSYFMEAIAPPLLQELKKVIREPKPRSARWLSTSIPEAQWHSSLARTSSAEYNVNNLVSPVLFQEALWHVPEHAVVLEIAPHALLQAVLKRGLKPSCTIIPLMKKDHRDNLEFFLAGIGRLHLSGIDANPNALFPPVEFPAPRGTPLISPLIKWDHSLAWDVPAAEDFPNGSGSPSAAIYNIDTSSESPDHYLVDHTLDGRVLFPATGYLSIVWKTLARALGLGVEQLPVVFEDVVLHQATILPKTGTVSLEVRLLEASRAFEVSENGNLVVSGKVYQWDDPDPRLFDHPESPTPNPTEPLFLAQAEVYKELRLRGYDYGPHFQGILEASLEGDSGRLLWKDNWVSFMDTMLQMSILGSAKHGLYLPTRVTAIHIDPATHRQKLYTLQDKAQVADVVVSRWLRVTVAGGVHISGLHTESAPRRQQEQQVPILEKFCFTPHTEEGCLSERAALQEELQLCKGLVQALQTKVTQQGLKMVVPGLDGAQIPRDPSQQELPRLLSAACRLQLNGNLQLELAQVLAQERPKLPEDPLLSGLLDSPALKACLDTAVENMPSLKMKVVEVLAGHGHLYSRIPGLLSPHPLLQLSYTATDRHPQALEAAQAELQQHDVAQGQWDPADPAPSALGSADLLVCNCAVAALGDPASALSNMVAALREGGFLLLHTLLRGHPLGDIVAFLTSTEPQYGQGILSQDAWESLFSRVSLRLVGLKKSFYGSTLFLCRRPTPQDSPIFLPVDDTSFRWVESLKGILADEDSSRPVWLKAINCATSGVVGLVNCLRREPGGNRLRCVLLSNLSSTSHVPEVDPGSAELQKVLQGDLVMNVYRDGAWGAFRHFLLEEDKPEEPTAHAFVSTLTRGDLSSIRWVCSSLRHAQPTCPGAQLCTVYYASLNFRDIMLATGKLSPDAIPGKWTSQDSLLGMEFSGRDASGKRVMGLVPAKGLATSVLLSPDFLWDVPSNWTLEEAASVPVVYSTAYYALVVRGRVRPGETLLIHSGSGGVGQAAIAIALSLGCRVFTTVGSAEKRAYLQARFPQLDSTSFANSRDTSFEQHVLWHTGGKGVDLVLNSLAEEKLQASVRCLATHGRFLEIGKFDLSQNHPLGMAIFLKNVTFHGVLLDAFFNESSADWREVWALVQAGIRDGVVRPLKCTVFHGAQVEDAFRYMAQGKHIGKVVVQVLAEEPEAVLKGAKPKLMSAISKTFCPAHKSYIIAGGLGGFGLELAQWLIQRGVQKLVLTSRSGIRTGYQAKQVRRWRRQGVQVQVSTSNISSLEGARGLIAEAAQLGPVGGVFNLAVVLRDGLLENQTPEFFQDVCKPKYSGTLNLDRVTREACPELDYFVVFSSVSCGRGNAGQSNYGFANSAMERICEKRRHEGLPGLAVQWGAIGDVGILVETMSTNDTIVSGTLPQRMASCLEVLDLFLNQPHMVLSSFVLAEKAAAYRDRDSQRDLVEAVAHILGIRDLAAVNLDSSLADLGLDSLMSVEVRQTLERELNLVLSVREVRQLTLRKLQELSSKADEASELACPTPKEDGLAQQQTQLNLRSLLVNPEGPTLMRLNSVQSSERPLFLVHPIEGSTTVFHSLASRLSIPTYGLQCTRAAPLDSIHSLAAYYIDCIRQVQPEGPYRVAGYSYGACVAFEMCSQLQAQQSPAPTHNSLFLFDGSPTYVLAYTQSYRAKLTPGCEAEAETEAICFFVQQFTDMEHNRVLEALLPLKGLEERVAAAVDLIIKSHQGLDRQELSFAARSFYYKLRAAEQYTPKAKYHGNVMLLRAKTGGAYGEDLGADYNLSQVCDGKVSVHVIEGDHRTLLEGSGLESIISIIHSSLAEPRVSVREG
Bile acid receptor (Homo sapiens), sequence (Q96RI1 whole entry, looked up): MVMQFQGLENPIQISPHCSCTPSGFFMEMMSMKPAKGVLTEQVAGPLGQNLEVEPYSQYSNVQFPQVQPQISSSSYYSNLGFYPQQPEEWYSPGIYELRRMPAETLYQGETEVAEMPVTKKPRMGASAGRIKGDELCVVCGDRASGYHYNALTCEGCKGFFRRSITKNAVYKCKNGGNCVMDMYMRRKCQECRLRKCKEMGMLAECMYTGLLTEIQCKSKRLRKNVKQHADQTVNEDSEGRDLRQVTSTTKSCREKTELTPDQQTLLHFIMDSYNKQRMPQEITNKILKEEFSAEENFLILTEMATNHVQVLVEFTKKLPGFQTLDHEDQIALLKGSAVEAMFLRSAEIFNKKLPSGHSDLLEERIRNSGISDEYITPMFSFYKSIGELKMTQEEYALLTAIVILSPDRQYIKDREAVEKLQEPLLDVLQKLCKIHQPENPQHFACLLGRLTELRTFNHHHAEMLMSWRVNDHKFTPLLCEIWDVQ

`CC(C)c1cccc(C(C)C)c1NC(=O)NS(=O)(=O)c1cc(C(C)(C)O)co1`: the molecule was called inactive in test [1], in test [2], in [3], in test [4], in [5] and in test [6]. The outcome in test [7] was inactive.
In the case of `CC(=O)OC1CC(C)OC(C)O1` (stereo unspecified), the result in test [1], in test [4], in [8], in test [9], in [5] and in test [6] was inactive. Also, in test [7], the call was inactive.
For the molecule `CCCCC(CC)COC(=O)CCCCCCCC(=O)OCC(CC)CCCC` (stereo unspecified), the molecule was called inactive in [1], in test [3], in [4], in [5], in test [6] and in test [7].
`O=C1CCCCC1`: the outcome in test [10], in [11], in test [4], in test [8], in test [9] and in test [5] was inactive. Besides, the result in [6] and in test [7] was inactive.
As for `CC(C)COC(=O)CCCCC(=O)OCC(C)C`, the molecule was classed as inactive in test [1], in test [2], in test [3], in test [4], in [8] and in test [9]. Also, the outcome in [5], in test [6] and in test [7] was inactive.
For `O=C(O)CC(O)(CC(=O)O)C(=O)O`, the call in test [10], in [11], in [8], in test [9], in test [5] and in [6] was inactive. In addition, in test [7], the outcome was inactive.
For `O=[Si]=O`, the outcome in test [10], in [11], in [8], in test [9] and in test [6] was inactive.
For `CN(C)C(=O)NC1(c2ccccc2)CCN(CC[C@@]2(c3ccc(F)c(F)c3)CN(C(=O)c3ccccc3)CCO2)CC1`, the call in [1], in test [2], in test [3], in [4], in test [8] and in test [9] was inactive. Moreover, the outcome in [5] and in [7] was inactive. The half-maximal activity concentration (AC50) in test [6] was 29.5 µM (active).
As to `Cc1cc(Cc2ccc(N)c(C)c2)ccc1N`, the concentration at half-maximal activity (AC50) is 50 µM (active) in [1]; 66.7 µM (active) in test [2]; 34.9 µM (active) in [12]; 4.69 µM (active) in [13]; 1.37 µM (active) in [14]; 22.9 µM (active) in [15]. For the same molecule, the values for the AC50 in test [16] and in test [17] were 13.2 µM (active) and 18.9 µM (active), respectively. The molecule was classed as inactive in test [3], in [4], in [5], in test [6] and in [7].
For the molecule `S=c1[nH]c2ccccc2s1`, the outcome in test [1], in test [2], in test [4], in test [8], in [9] and in test [12] was inactive. The molecule was called inactive in test [15], in [16], in test [17], in [5], in [6] and in test [7]. In addition, the half-maximal activity concentration (AC50) in [13] was 78.9 µM (active); in test [14], 73.1 µM (active).
Consider `O=Cc1ccccc1C=O`, for which the molecule was called inactive in [10], in test [11], in test [4], in [8], in test [9] and in [5]. Moreover, the molecule was called inactive in test [6] and in test [7].
`CC(=O)S[C@H](C(=O)N[C@H]1Cc2ccccc2[C@H]2CCC[C@@H](C(=O)O)N2C1=O)C(C)C`: the molecule was classed as inactive in test [1], in test [3], in test [4], in test [8], in [9] and in [5]. Besides, the molecule was classed as inactive in test [6] and in test [7].

The values are drawn from PubChem BioAssay (EPA / NIEHS).
